Reference: PubChem BioAssay (NCATS)
Several values for one entry are separate records, joined by “and”; a condition that tells them apart may be missing. Equal entries are not always repeated. Records with an inconclusive call do not appear. Activity calls are given as the source filed them. Calls follow the shape of the dose curve; as a rule, active = well fitted cell-killing curve with a large enough effect; inconclusive = small, poorly fitted or top-dose-only effect, or effect the other way; inactive = no such curve, though single readings can be large or run the other way.

Assay: Viability qHTS for spleen associated tyrosine kinase inhibitor (SYKi) drug resistant MV4-11 cells (AID 1963824); also: nearly all actives have a fitted effect of over 35% in size
Conditions: SYKi-resistant MV4-11 viability, CellTiter-Glo, 72 h; series mostly up to 45 µM; viability, % of control: at the top concentration
Text: Department of Medicine, Hematology/Oncology
University Hospital Frankfurt, Germany.
Trials have shown promising clinical activity of the selective SYK inhibitor entospletinib in patients with high expressing HOXA9/MEIS1 acute leukemias. As the development of resistance mechanisms is a common problem in the use of targeted drugs, we performed a chemical library screen to identify drug sensitivities in SYK inhibitor resistant AML cells. […] Glucocorticoids are potent immunosuppressants which work in part by inhibiting the transcription of cytokine genes.
Described herein is a viability screen to look for activity in the SYK inhibitor drug resistant cell line against four NCATS compound libraries (MIPE 5.0, NPC, NPACT, and Kinase) totaling 11372 compounds. Active hits were reacquired for confirmation and further secondary assay testing.
SEQUENCE No. (e.g., 1, 2, 3, etc.); […] (e.g., Cells, Incubation, Reagent, etc.); VALUE; DESCRIPTION.
1; Media; 2uL; white, solid-bottom Corning assay plate.
2; Compounds; 23nL; Echo acoustic dispenser.
3; Cell; 5uL; 500 cells per well.
4: Incubation; 72hr; 37 C, 5% CO2, 95% humidity.
5; Reagent; 3uL; CellTiter-Glo reagent (Promega).
6; Incubation; 10min; room temperature.
7; Detection; Luminescence; ViewLux plate reader (PerkinElmer).
NOTES (numbers refer to Sequence numbers above
1. Quantitative high-throughput screening (qHTS) of small molecule compounds was conducted on drug resistant SYKi MV4-11 cell line.
2. Twenty-three nanoliter of small molecule compounds were added to each assay plates using the Echo acoustic dispenser (Beckman Coulter).
3. Cells were seeded into the assay plates at a final density of 500 cells in 5uL of media per well using the Multidrop Combi dispenser.
4. Plates were covered with stainless steel gasketed lids and incubated for 72 hours at standard cell culture conditions.
5. Viability was assessed by adding 3uL of CellTiter-Glo detection reagent (Promega).
6. Plates were covered with gasket lids and incubated for 10 minutes at room temperature.
7. Luminescence was measured on a ViewLux plate reader (PerkinElmer).
Potency is read from the fitted curve at half-maximal effect.

Question: With CC(C)(C)C(=O)NCCCC(=O)O as the compound, how does the “viability, % of control” value read?
Answer: The value was 87.5% (inactive).

Question: Which Potency does the source give for Cn1nc(-c2ccc(C(F)(F)F)cc2)nc2c(=O)n(C)c(=O)nc1-2 here?
Answer: Its Potency is 4.11 µM (active).

Question: With CC(C)(C)C(=O)OCOC(=O)C1N2C(=O)CC2S(=O)(=O)C1(C)C (stereo not given) as the compound, how does the “viability, % of control” value read?
Answer: Its value is 72.6% (inactive).

Question: Which Potency does the source give for CCNC(=O)Nc1ccc(-c2nc3c(c(N4CCOC[C@H]4C)n2)CCN(C2COC2)C3)cc1 here?
Answer: The Potency was 0.82 µM (active).

Question: With O=C(Oc1ccccc1C(=O)O)c1ccccc1O as the compound, how does the “viability, % of control” value read?
Answer: The value was 98.5% (inactive).

Question: For C/C=C1\[C@H](O[C@@H]2O[C@H](CO)[C@@H](O)[C@H](O)[C@H]2O)OC=C(C(=O)O)[C@H]1CC(=O)OCCc1ccc(O)cc1, which “viability, % of control” value is on record?
Answer: Its value is 101% [at 17.3 µM] (inactive).

Question: For CC(C)C1(O)C=C2C(=O)CC3C(C)(C(=O)O)CCCC3(C)C2CC1 (stereo not given), which “viability, % of control” value is on record?
Answer: The value was 111% (inactive).

Question: With CCOc1nc2c(N)ncnc2n1CC as the compound, how does the “viability, % of control” value read?
Answer: The value was 69.8% (inactive).

Question: With C=CC(=O)N1CCC[C@@H](n2nc(-c3cccc(C(=O)Nc4ccc(C(C)C)c(C)c4)c3)c3c(N)ncnc32)C1 as the compound, how does the Potency read?
Answer: Its Potency is 2.31 µM (active).

Question: Which Potency does the source give for CONC(=O)Nc1ccc(-c2sc3c(c2CN(C)Cc2ccccc2)c(=O)n(-c2ccccc2)c(=O)n3Cc2c(F)cccc2F)cc1 here?
Answer: The Potency was 16.6 µM (active).

Question: For CN(C)C(=O)C(CCN1CCC(O)(c2ccc(Cl)cc2)CC1)(c1ccccc1)c1ccccc1, which Potency is on record?
Answer: The Potency was 15 µM (active) and 10.5 µM (active).

Question: Which viability, % of control does the source give for C[C@@H]1CC[C@@]2(OC1)O[C@H]1C[C@H]3[C@@H]4CC[C@H]5C[C@@H](O)CC[C@]5(C)[C@H]4CC(=O)[C@]3(C)[C@H]1[C@@H]2C here?
Answer: The viability, % of control was 73.5% [at 4.97 µM] (inactive).

Question: For CN1CCC(=C2c3ccccc3C=Cc3ccccc32)CC1, which Potency is on record?
Answer: The Potency was 18.8 µM (active).

Question: With CC(C)=CCCC1(C)/C=C/C(OC(=O)C=C(C)C)C(C)(O)/C=C/C(=O)/C(CO)=C\C1 (stereo not given) as the compound, how does the Potency read?
Answer: Its Potency is 2.52 µM (active).

Question: Which “viability, % of control” value does the source give for C[C@@H]1C[C@@H](O)[C@@]23CO[C@]2(CO)C[C@@H](O)CC3[C@@]12CC(c1ccoc1)OC2=O (stereo not given in full) here?
Answer: Its value is 81% (inactive).

Question: For COC(=O)c1cc(Br)cnc1N1CCC(NC2CCCCC2)C(O)C1 (stereo not given), which “viability, % of control” value is on record?
Answer: Its value is 95% (inactive).

Question: Which Potency does the source give for CNC(=O)c1ccccc1Nc1nc(Nc2ccc3c(c2OC)CCC[C@@H](N2CCN(CCO)CC2)C3)ncc1Cl here?
Answer: The Potency was 0.58 µM (active).

Question: For Nc1c2c(nc3ccccc13)CCCC2O (stereo not given), which Potency is on record?
Answer: Its Potency is 0.841 µM (active).

Question: For CCNC(=O)N1CCN(CCCC(c2ccc(F)cc2)c2ccc(F)cc2)CC1, which Potency is on record?
Answer: The Potency was 18.8 µM (active).

Question: With O=c1[nH]nc(OCCCc2ccc(Cl)cc2)c(NCc2cccnc2)c1Br as the compound, how does the Potency read?
Answer: The Potency was 4.11 µM (active).

Question: With CC(O)C(O)/C=C/C=C/C(=O)O[C@@H]1C=C(C(=O)O)[C@](O)(CO)[C@@]2(C)CCCC(C)(C)[C@H]12 (stereo not given in full) as the compound, how does the “viability, % of control” value read?
Answer: The value was 88.6% [at 17.3 µM] (inactive).

Question: Which Potency does the source give for O=c1cc(NCCCN[C@@H]2CCOc3c(Br)cc(Br)cc32)[nH]c2ccsc12 here?
Answer: The Potency was 7.31 µM (active).

Question: Which “viability, % of control” value does the source give for CC1(C)[C@@H]2CC=C(CO[C@@H]3O[C@H](CO[C@@H]4OC[C@H](O)[C@H](O)[C@H]4O)[C@@H](O)[C@H](O)[C@H]3O)[C@H]1C2 here?
Answer: The value was 99.9% [at 17.3 µM] (inactive).

Question: Which “viability, % of control” value does the source give for Cc1nc(C(=O)NCC(=O)O)c(O)c2ccc(Oc3ccccc3)cc12 here?
Answer: The value was 74.1% (inactive).

Question: For COc1cc(O)cc(C)c1C(=O)O[C@H]1[C@@H](OC(C)=O)[C@H](n2ccc(=O)[nH]c2=O)O[C@@H]1CO, which “viability, % of control” value is on record?
Answer: The value was 104% [at 17.3 µM] (inactive).

Question: Which “viability, % of control” value does the source give for C/C=C1/[C@H](O[C@@H]2O[C@H](CO)[C@@H](O)[C@H](O)[C@H]2O)OC=C(C(=O)OC)[C@H]1CC(=O)OCCc1ccc(O)c(O)c1 here?
Answer: The value was 83.5% [at 17.3 µM] (inactive).

Question: With CO[C@@H]1[C@@H](OC(N)=O)[C@@H](O)[C@H](Oc2ccc3c(O)c(NC(=O)c4ccc(O)c(CC=C(C)C)c4)c(=O)oc3c2C)OC1(C)C as the compound, how does the “viability, % of control” value read?
Answer: Its value is 70.2% (inactive).

Question: With CC1(C)OC(=O)Nc2ccc(Br)cc21 as the compound, how does the “viability, % of control” value read?
Answer: Its value is 73.4% (inactive).

Question: For N#Cc1cc([N+](=O)[O-])c2sc(C(N)=O)[n+]([O-])c2c1, which Potency is on record?
Answer: The Potency was 1.64 µM (active).

Question: For CN1CCN(Cc2ccc(Nc3ncc(Cl)c(Nc4ccccc4S(=O)(=O)N(C)C)n3)cc2)CC1, which Potency is on record?
Answer: The Potency was 0.0096 µM (active).

Question: With CCCCCOc1ccccc1/C(=C\SC)n1ccnc1 as the compound, how does the Potency read?
Answer: The Potency was 18.8 µM (active).

Question: With O=C(O)CCCCCC(=O)NN=C1CCCC1 as the compound, how does the “viability, % of control” value read?
Answer: The value was 108% (inactive).

Question: For C=C1C(=O)OC2CC(C)C(CCC(C)=O)=CCC12 (stereo not given), which Potency is on record?
Answer: Its Potency is 5.17 µM (active).

Question: Which “viability, % of control” value does the source give for COc1ccc2cc(C(C)C(=O)Oc3ccc(C(N)=S)cc3)ccc2c1 (stereo not given) here?
Answer: The value was 79.4% (inactive).

Question: With CC/C=C\C(O)C(O)C1=C(C)C(=O)C2(O1)C(=O)NC(OC)(C(=O)c1ccccc1)C2O (stereo not given) as the compound, how does the “viability, % of control” value read?
Answer: Its value is 67.6% [at 17.3 µM] (inactive).

Question: With N=C(N)N1CCc2ccccc2C1 as the compound, how does the viability, % of control read?
Answer: Its viability, % of control is 96.6% [at 4.97 µM] (inactive).

Question: Which “viability, % of control” value does the source give for [Cl][In]([Cl])[Cl] here?
Answer: Its value is 83% [at 91.9 µM] (inactive).

Question: Which “viability, % of control” value does the source give for Oc1ccc(C(O)CNCCCCCCNCC(O)c2ccc(O)c(O)c2)cc1O (stereo not given) here?
Answer: Its value is 94% (inactive).

Question: For CCOC(=O)CCNc1cc(N2CCc3ccccc3CC2)nc(-c2ccccn2)n1, which Potency is on record?
Answer: The Potency was 5.25 µM (active).

Question: Which Potency does the source give for CCCCCCNC(=O)n1cc(F)c(=O)[nH]c1=O here?
Answer: Its Potency is 0.934 µM (active).
